Most compounds without a hit are left out; they make up all but 1.1% or so of the library.
SRC2 inh – inhibits human steroid receptor coactivator 2; HEK293 GAL4-SRC2 luciferase reporter, luminescence; inhibition, % at 9 µM; actives 0.17% (n = 370,000);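 active means inhibition above the mean inhibition of all tested compounds plus 3 SD, set per campaign, cut at about 52% in these data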
NCOA3 inh – inhibitors of human steroid receptor coactivator 3 (SRC3); actives 0.17% (n = 360,000); HEK293 GAL4-SRC3 luciferase reporter, luminescence; inhibition, % at 3.6 µM; Q9Y6Q9; AID 588352;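 active means inhibition above a per-campaign cutoff, the mean of all compounds plus 3 SD, cut at about 60% in these data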;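 further: higher means less SRC3-driven luciferase light from the GAL4 reporter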
NCOA1 inh – inhibits human SRC1 coactivator | Q15788 | HEK293 GAL4-SRC1 luciferase reporter, luminescence | inhibition, % at 3.6 µM | actives 0.12% (n = 360,000) | AID 588354;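 active means inhibition above the campaign mean plus 3 SD, with each screening campaign given its own cutoff, cut at about 60% in these data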
NR5A2 inv ag – NR5A2 inverse agonism in reporter assay. O00482. HEK293T StAR-luciferase reporter, LRH-1 transfected, 24 h. inhibition, % at 3.6 µM. actives 0.13% (n = 360,000);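 active means inhibition above the mean inhibition of all tested compounds plus 3 SD, cut at about 73% in these data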
Target sequence (O00482 whole entry, looked up): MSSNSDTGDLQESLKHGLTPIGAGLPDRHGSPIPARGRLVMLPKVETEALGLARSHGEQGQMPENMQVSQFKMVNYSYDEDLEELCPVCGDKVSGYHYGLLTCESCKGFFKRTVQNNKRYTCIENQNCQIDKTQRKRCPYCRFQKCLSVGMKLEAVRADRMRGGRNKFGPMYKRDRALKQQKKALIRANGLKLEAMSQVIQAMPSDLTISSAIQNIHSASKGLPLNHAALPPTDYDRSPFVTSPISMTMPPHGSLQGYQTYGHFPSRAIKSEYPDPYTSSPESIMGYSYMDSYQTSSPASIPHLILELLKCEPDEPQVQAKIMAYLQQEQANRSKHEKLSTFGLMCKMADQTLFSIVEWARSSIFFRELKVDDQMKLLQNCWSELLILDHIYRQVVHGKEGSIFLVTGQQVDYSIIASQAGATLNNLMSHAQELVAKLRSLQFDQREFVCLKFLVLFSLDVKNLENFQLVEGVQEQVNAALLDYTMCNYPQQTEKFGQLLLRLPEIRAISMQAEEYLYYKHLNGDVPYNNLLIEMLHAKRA
GalR3 antagonist – antagonists of human GalR3; AID 651719; actives 0.44% (n = 360,000); HEK293 GalR3-CNG cAMP membrane potential fluorescence; galR3 body fused to GalR1 C-terminus; O60755; inhibition, % at 3 µM;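 active means inhibition above the screen-wide average plus 3 SD, cut at about 13% in these data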;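 further: forskolin and galanin both at EC90 stimulate the cells; cAMP rise reported by CNG channel membrane potential dye signal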
COUP-TFII inh – NR2F2 (human) inhibition, primary screen. actives 0.7% (n = 370,000). HEK293T NGFI-A luciferase reporter, luminescence. AID 686940. inhibition, % at 8.6 µM;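 active means inhibition above a per-plate cutoff, mean inhibition of test wells between control levels plus 3 SD, cut at about 38% in these data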;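 further: cells cotransfected with COUP-TFII expression vector driving the NGFI-A reporter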
GalR3 conf – GalR3 (human) antagonism, confirmation; shares compounds with GalR3 antagonist; HEK293 GalR3 CNG cAMP biosensor, membrane potential fluorescence; galR3 fused to GalR1 carboxy tail; challenged with forskolin and galanin at EC90; inhibition, % at 3 µM; actives 59% (n = 1,600);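 active means inhibition above the primary screen's cutoff, the mean inhibition of all screened compounds plus 3 SD, cut at about 13% in these data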
HEK-CNG parental – counter-screen for GalR3 antagonists: nonspecific agonists in parental HEK-CNG cells; actives 10% (n = 1,600); shares compounds with GalR3 antagonist; activation, % at 3 µM; HEK293-CNG parental cells, cAMP membrane potential fluorescence; normalised: DMSO wells 0%, forskolin wells 100%; in the data active means activation above about 1.3%
Large screens that a line does not name were inactive (follow-up assays come after a bar, where shown).

CC(C)CC1(C)NC(=O)N(CC(=O)Nc2cccc(S(=O)(=O)N(C)c3ccccc3)c2)C1=O (stereo unspecified)	GalR3 antagonist 14.3 | GalR3 conf 57.0 | HEK-CNG parental inactive
COc1ccc(Cc2noc(CN3CCN(Cc4cccc(Cl)c4)CC3)n2)cc1OC	none
O=C(O)c1ccccc1C(=O)c1ccc(F)c(F)c1	GalR3 antagonist 17 | GalR3 conf inactive | HEK-CNG parental inactive
Cc1ccc(N(CC(=O)NCc2ccco2)C(=O)CCC(=O)Nc2nccs2)cc1	GalR3 antagonist 14 | GalR3 conf inactive | HEK-CNG parental inactive
C=CCNC(=O)CN(C(=O)Cc1ccc(Cl)nc1)c1cccc(Br)c1	none (no result: NCOA3 inh, NCOA1 inh, NR5A2 inv ag, GalR3 antagonist)
O=C(CSc1nc2ccccc2o1)Nc1ccc(N2CCOCC2)c(Cl)c1	GalR3 antagonist 92 | GalR3 conf 109 | HEK-CNG parental inactive
CC(=O)Nc1sc2c(c1-c1nc3ccccc3s1)CCCNC2	none (no result: SRC2 inh, NCOA3 inh, NCOA1 inh, NR5A2 inv ag, GalR3 antagonist)
COn1c(-c2ccc(Cl)cc2)nc2ccc(Cl)cc21	none
O=C(CSc1nc2ccccc2s1)Nc1ccc(N2CCOCC2)c(Cl)c1	none
COc1ccc(-n2c(SCC(=O)NNC(=S)Nc3ccc(C)cc3)nnc2-c2ccccc2)cc1	none (no result: NCOA3 inh, NCOA1 inh, NR5A2 inv ag, GalR3 antagonist)
O=C(NCc1cccs1)C1CCN(S(=O)(=O)c2cccc3ccccc23)CC1	none (no result: NCOA3 inh, NCOA1 inh, NR5A2 inv ag, GalR3 antagonist)
CC1C(=O)CC(c2ccc([N+](=O)[O-])cc2)NC1c1ccc([N+](=O)[O-])cc1 (stereo unspecified)	GalR3 antagonist 17.8 | GalR3 conf 17.4 | HEK-CNG parental inactive
CCCCN(C)CCn1c(=S)[nH]c2ncccc2c1=O	GalR3 antagonist 40.3 | GalR3 conf inactive | HEK-CNG parental inactive
COc1ccccc1/C=C/C(=O)OCC(=O)N1CCCCC1	none
CC(C)=CCOc1ccc([C@@H]2COc3c(ccc4c3C=CC(C)(C)O4)C2)c(O)c1	GalR3 antagonist 19 | GalR3 conf 18 | HEK-CNG parental 22
CCN1CC(=O)Nc2cc(S(=O)(=O)N3CCOCC3)ccc21	GalR3 antagonist 16 | GalR3 conf inactive | HEK-CNG parental inactive
O=C(NCCc1ccccc1)OCc1cn(Cc2ccc(C(F)(F)F)cc2)nn1	none (no result: NCOA3 inh, NCOA1 inh, NR5A2 inv ag, GalR3 antagonist)
O=C(O)CNC(=S)N(Cc1ccccc1Cl)C1CCCCC1	GalR3 antagonist 14.4 | GalR3 conf inactive | HEK-CNG parental inactive
CCC(=O)N1CCc2cc(Br)c(S(=O)(=O)NCCCN(CC)Cc3ccccc3)cc21	none (no result: NCOA3 inh, NCOA1 inh, NR5A2 inv ag, GalR3 antagonist)
COc1cc(F)c(S(=O)(=O)N2CCCN(S(=O)(=O)c3cccc(N)c3)CC2)c(F)c1	none (no result: SRC2 inh, NCOA3 inh, NCOA1 inh, NR5A2 inv ag, GalR3 antagonist)
CCN(CC)S(=O)(=O)c1ccc(N2CCCC2)c(NC(=O)Cc2cc(OC)c(OC)c(OC)c2)c1	GalR3 antagonist 19.4 | GalR3 conf inactive | HEK-CNG parental inactive
COc1ccc(-n2c(COc3ccc(C)cc3)nnc2SCC(=O)Nc2ccc(S(=O)(=O)Nc3cc(C)nc(C)n3)cc2)cc1	none (no result: NCOA3 inh, NCOA1 inh, NR5A2 inv ag, GalR3 antagonist)
Cc1nonc1C(=O)N/N=C/c1ccc(O)c(O)c1	none
CCCS(=O)(=O)NC(=O)C1(C)CCCN(C(=O)c2ccc(C#N)cc2)C1 (stereo unspecified)	none
CC(C)NC(=O)N(C)C[C@H]1OCc2cn(nn2)CCCC(=O)N([C@H](C)CO)C[C@@H]1C	none (no result: NCOA3 inh, NCOA1 inh, NR5A2 inv ag)
COc1ccc(-c2cnc3c(NC=O)cc(-c4ccc(F)cc4)cn23)cc1OC	GalR3 antagonist 15 | GalR3 conf 21 | HEK-CNG parental inactive
COc1ccc(C(=O)Nc2ccc(N3CCOCC3)cc2)cc1S(=O)(=O)N1CCOCC1	none
O=c1cc(-c2ccccc2)nc(SCCOc2ccccc2Cl)[nH]1	GalR3 antagonist 13.0 | GalR3 conf inactive | HEK-CNG parental inactive
COc1ccc(-c2cnc3c(NC=O)cc(-c4cccc(NS(C)(=O)=O)c4)cn23)cc1OC	GalR3 antagonist 59 | GalR3 conf 43 | HEK-CNG parental inactive
Cn1c(=O)c2c(ncn2Cc2ccc(Cl)cc2)n(C)c1=O	GalR3 antagonist 15.2 | GalR3 conf inactive | HEK-CNG parental inactive
COc1ccc2[nH]c3c(=O)n(CCCCC(=O)NCCC(C)C)c(=S)[nH]c3c2c1	GalR3 antagonist 13.3 | GalR3 conf inactive | HEK-CNG parental inactive

Assay outcomes deposited in PubChem by The Scripps Research Institute Molecular Screening Center.
